According to PubChem BioAssay (NCATS):
Where “and” joins values, the source holds several entries; their conditions need not be identical. Equal values may be shown once. Inconclusive results are not listed. Calls of active or inactive are those of the source. Unless noted, the call rests on the fitted dose curve; in most records, active means well fitted curve in the direction sought with a large enough effect; inconclusive means small, poorly fitted or top-dose-only effect, or another doubt; inactive means no such curve, though single readings can be large; an effect the other way counts as inactive or inconclusive.

Key:
[1] = target: Bile acid receptor (Homo sapiens) (UniProt Q96RI1); assay: qHTS assay for small molecule agonists of farnesoid X receptor signaling (AID 588527; calls by dose curve;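 further: 0% = vehicle basal and 100% = reference agonist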); settings: HEK293T FXR-UAS-bla, beta-lactamase ratio, 16 h; activation: stronger effect = higher value
In short: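 Read-out: beta-lactamase reporter fluorescence with CCF4 substrate in GeneBLAzer FXR-UAS-bla HEK293T cells, after 16 h compound exposure at 37 C. Response scaled between DMSO basal (0%) and chenodeoxycholic acid at 100 uM (100%).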

[2] = target: Arylsulfatase A (Homo sapiens) (UniProt P15289); assay: qHTS screen for enhancers of Arylsulfatase A (ASA1): LOPAC Validation Assay (AID 720538)
In short: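 First, ASA-I179S fibroblasts from an MLD patient adhered for 6 hrs. Next, compounds were added for 48h. Then pNCS substrate (0.5mM final) with lysis buffer reacted 14h at room temperature before NaOH stop and fluorescence measurement.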

[3] = MultiTox-Fluor Cytotoxicity Assay - LYMP1-002 - Dead Cells (AID 960); further: nearly all actives have a fitted effect of over 60% in size; further: potency means the concentration at half of the fitted maximal effect
In short: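 Human lymphoblastoid LYMP1-002 cells, 2500/well, treated 16 h at 37 C; dead-cell protease cleavage of bis-AAF-R110 read by fluorescence (485/520); normalized to DMSO and 15 uM tetraoctylammonium bromide; AC50 from Hill fit.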

[4] = qHTS for differential inhibitors of proliferation of Plasmodium falciparum line W2 (AID 1883); settings: Potency: Plasmodium falciparum W2 proliferation inhibition;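 further: potency means the concentration at half of the fitted maximal effect; parasites grown with compound for 72 h before lysis and staining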
[5] = target: Glucocorticoid receptor (Homo sapiens) (UniProt P04150); assay: qHTS assay for small molecule antagonists of glucocorticoid receptor signaling (AID 588533; active means well fitted inhibition curve with a large enough effect in the signal ratio, with a control signal flat, not every such curve was filed as active; the % refers to the signal ratio;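 further: cells stimulated with 2 nM dexamethasone as agonist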; further: potency means the concentration at half of the fitted maximal effect)
In short: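 Antagonist-mode qHTS: compound titrations added to GRE-bla HeLa cells, then dexamethasone 2 nM final; 18 h, 37 C. CCF4 FRET fluorescence normalized to dexamethasone and DMSO; IC50 from Hill fit.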

[6] = Cell Viability - N2a (AID 540); settings: N2a mouse neuroblastoma cell viability; at 92.2 µM (top of the series);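 further: plate controls were DMSO alone for no effect and tamoxifen control for full effect; nearly all actives have a fitted effect of over 45% in size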
In short: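 Mouse neuroblastoma N2a cells, 1500/well, exposed to compounds 40 h at 37 °C in complete medium. Viability measured as cellular ATP by CellTiter-Glo luminescence; AC50 from Hill fits of concentration-response.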

[7] = Cell Viability - NIH 3T3 (AID 541); settings: NIH 3T3 cell viability, qHTS; at 92.2 µM (top of the series);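 further: plate controls were DMSO alone for no effect and tamoxifen positive control for full effect; nearly all actives have a fitted effect of over 25% in size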
In short: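 Mouse NIH 3T3 fibroblasts, 1000 cells/well, rested 5 hr at 37 °C, then exposed to compound for 40 hr at 37 °C in complete medium. Viability read as intracellular ATP by CellTiter-Glo luminescence; AC50 from Hill-equation fits of concentration-response data.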

[8] = Cell Viability - Renal Proximal Tubule (AID 545);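 further: 0% = DMSO only and -100% = 100 µM tamoxifen; nearly all actives have a fitted effect of over 40% in size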
In short: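 Cytotoxicity is scored as a concentration-dependent drop in cellular ATP in primary rat renal proximal tubule cells exposed for 40 hr. AC50 derives from Hill modelling.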

[9] = Cellular Toxicity (caspase-3) Jurkat (AID 655);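 further: cells exposed to compound for 16 h at 37 °C before reading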
In short: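 Caspase 3/7 activation is scored as increased luminescence in Jurkat cells cultured with compound for 16 hours in complete medium. AC50 values come from Hill fits of qHTS concentration-response data normalized to DMSO and 100 uM tamoxifen controls.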

[10] = Cell Viability - LYMP2-026 (AID 989); further: on the % scale 0 is the no-effect control and ±100 the full control effect; nearly all actives have a fitted effect of over 50% in size
In short: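 Human lymphoblastoid LYMP2-026 cells, 2500/well, exposed to compound 24 h at 37 C in complete medium. Viability as intracellular ATP by CellTiter-Glo luminescence; AC50 from Hill fits of qHTS concentration-response.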

[11] = Cell Viability - LYMP1-002 - Assay at 24 hr (AID 993); further: on the % scale 0 is the no-effect control and ±100 the full control effect
In short: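 Human lymphoblastoid LYMP1-002 cells (2500/well) treated 24 h at 37 °C; viability as intracellular ATP by CellTiter-Glo luminescence. Tetraoctylammonium bromide as positive control; AC50 from Hill-equation fits of qHTS concentration-response.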

[12] = qHTS Assay for Identification of Small Molecule Inducers of Hypoxia Response (AID 2120; active means well fitted curve in the direction sought with a large enough effect in the signal ratio, with a control signal flat, not every such curve was filed as active; the % refers to the signal ratio; further: 0% is about no effect)
In short: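 HRE-bla ME-180 cells in Opti-MEM with 0.5% dialyzed FBS, pre-plated 4-5 h, then compound titration for 17 h at 37 degrees Celsius. CCF4 loaded 2.5 h at room temperature; 460/530 nm ratio gave %Activity and AC50 for induction.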

[13] = target: Peroxisome proliferator-activated receptor gamma (Homo sapiens) (UniProt P37231); assay: qHTS assay for small molecule agonists of peroxisome proliferator-activated receptor gamma signaling (AID 588536; active means well fitted curve in the direction sought with a large enough effect in the signal ratio, with a control signal flat, not every such curve was filed as active; the % refers to the signal ratio;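 further: 0% = DMSO basal wells and 100% = rosiglitazone at 2 µM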)
In short: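 Test agents, titrated, stimulated HEK293 UAS-bla cells overnight (16 h, 37 C). Substrate CCF4 was then added for two hours at room temperature before fluorescence reading.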

[14] = target: Thyroid hormone receptor beta (Homo sapiens) (UniProt P10828); assay: qHTS assay for small molecule agonists of thyroid hormone receptor beta signaling (AID 588545; calls by dose curve;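 further: 0% = DMSO only and 100% = 10 nM T3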)
In short: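 Efficacy and EC50 values derive from Hill fits of qHTS titration data, normalized to 10 nM T3 and DMSO-only wells. HEK 293 reporter cells were stimulated for 18 hrs at 37 C, with beta-lactamase activity measured by CCF4 fluorescence.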

[15] = qHTS assay for small molecule antagonists of retinoid X receptor alpha signaling (AID 588546; active means well fitted inhibition curve with a large enough effect in the signal ratio, with a control signal flat, not every such curve was filed as active; the % refers to the signal ratio;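 further: cells stimulated with 9-cis-retinoic acid as agonist; on the % scale 0 is the no-effect control and ±100 the full control effect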); settings: HEK293T RXRa-UAS-bla, beta-lactamase ratio, antagonist mode; measured here: W530 green channel, cytotoxicity proxy
In short: (§1)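 Beta-lactamase reporter inhibition, read as CCF4 fluorescence ratio (ex 405, em 460/530 nm) after 2 h at RT. HEK293T UAS-bla cells, 2500/well, were stimulated with 9-cis-RA at 500 or 100 nM final alongside test compound for 18 h at 37 C.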

[16] = target: Retinoic acid receptor RXR-alpha (Homo sapiens) (UniProt P19793); assay: as above; settings: HEK293T RXRa-UAS-bla, beta-lactamase ratio, antagonist mode
In short: as §1

[17] = target: Thyroid hormone receptor beta (Homo sapiens) (UniProt P10828); assay: qHTS assay for small molecule antagonists of thyroid hormone receptor beta signaling (AID 588547; active means well fitted inhibition curve with a large enough effect in the signal ratio, with a control signal flat, not every such curve was filed as active; the % refers to the signal ratio;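 further: cells stimulated with 0.4 nM T3 agonist during compound exposure; on the % scale 0 is the no-effect control and ±100 the full control effect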); settings: TR-UAS-bla HEK293, beta-lactamase ratio, antagonist mode, 18 h
In short: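 TR-UAS-bla GripTite HEK293 cells in 2% charcoal/dextran FBS medium; compounds 0.59 nM to 92 uM with T3 at 0.4nM final, 18 h at 37 C. Beta-lactamase read by CCF4 fluorescence (460/530 nm); Hill fits gave IC50 and efficacy.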

[18] = qHTS assay for small molecule disruptors of the mitochondrial membrane potential - 1 hr assay (AID 651754; calls by dose curve; further: nearly all actives have a fitted effect of over 35% in size; further: potency means the concentration at half of the fitted maximal effect)
In short: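 HepG2 cells, attached overnight, were exposed to compound for 1 hr at 37C, then stained 30 min with a potentiometric dye. Ratio of red aggregate (590nm) to green monomer (535nm) fluorescence reports membrane potential; collapse shifts signal toward green.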

[19] = target: Tumor necrosis factor (Homo sapiens) (UniProt P01375); assay: qHTS assay to identify small molecules that stimulate Tumor Necrosis Factor-alpha (TNF-alpha) secretion (AID 651757; active means well fitted curve in the direction sought with a large enough effect in the signal ratio; the % refers to the signal ratio; further: 0% is about no effect)
In short: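 THP-1 cells (3000/well) exposed to compounds 17 hrs at 37 C. Secreted TNF-alpha detected by HTRF with cryptate- and XL665-labeled anti-TNF-alpha antibodies after 3 hr at room temperature.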

[20] = target: Chromobox protein homolog 1 (Homo sapiens) (UniProt P83916); assay: qHTS Validation Assay for Inhibitors of HP1-beta Chromodomain Interactions with Methylated Histone Tails (AID 488953); further: nearly all actives have a fitted effect of over 50% in size; further: potency means the concentration at half of the fitted maximal effect
In short: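 HP1-beta (50 nM) preformed 30 min with biotinylated H3(1-18)K9me3 peptide (50 nM) in PBS pH 7.4, 0.01% Tween-20. Compounds added for 30 min at room temperature. Complex disruption read by AlphaScreen with streptavidin donor/nickel chelate acceptor beads (10 ug/mL each).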

Peroxisome proliferator-activated receptor gamma (Homo sapiens), sequence (P37231 whole entry, looked up): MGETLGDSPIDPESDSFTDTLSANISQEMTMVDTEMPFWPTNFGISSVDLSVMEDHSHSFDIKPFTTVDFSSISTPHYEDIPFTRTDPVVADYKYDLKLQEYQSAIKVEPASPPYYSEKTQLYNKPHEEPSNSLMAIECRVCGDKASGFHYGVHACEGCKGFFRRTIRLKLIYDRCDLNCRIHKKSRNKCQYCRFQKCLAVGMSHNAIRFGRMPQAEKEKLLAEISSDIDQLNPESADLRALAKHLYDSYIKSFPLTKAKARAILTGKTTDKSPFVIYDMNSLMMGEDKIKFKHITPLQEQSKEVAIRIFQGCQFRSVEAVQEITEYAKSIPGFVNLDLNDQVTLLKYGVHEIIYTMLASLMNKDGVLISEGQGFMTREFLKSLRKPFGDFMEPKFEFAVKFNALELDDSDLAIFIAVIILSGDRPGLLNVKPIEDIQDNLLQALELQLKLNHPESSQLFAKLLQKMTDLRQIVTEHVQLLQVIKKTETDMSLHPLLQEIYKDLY
Arylsulfatase A (Homo sapiens), sequence (P15289 whole entry, looked up): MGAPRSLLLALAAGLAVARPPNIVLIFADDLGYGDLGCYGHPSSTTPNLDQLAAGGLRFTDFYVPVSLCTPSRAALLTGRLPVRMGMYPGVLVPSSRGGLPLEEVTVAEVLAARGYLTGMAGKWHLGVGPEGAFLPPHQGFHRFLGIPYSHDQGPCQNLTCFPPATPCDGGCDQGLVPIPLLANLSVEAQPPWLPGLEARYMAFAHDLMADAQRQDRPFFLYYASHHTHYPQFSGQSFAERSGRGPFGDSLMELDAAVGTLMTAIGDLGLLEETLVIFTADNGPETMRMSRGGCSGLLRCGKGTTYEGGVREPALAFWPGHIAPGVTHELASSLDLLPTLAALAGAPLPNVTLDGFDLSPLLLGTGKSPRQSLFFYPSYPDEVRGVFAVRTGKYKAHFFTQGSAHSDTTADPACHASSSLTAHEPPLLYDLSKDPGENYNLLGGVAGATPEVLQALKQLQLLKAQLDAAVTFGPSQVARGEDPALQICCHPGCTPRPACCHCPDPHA
Chromobox protein homolog 1 (Homo sapiens), sequence (P83916 whole entry, looked up): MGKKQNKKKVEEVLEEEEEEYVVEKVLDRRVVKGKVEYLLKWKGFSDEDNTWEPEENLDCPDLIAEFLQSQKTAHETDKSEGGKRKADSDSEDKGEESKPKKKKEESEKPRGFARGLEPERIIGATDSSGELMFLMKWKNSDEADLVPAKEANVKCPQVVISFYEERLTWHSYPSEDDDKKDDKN
Glucocorticoid receptor (Homo sapiens), sequence (P04150 whole entry, looked up): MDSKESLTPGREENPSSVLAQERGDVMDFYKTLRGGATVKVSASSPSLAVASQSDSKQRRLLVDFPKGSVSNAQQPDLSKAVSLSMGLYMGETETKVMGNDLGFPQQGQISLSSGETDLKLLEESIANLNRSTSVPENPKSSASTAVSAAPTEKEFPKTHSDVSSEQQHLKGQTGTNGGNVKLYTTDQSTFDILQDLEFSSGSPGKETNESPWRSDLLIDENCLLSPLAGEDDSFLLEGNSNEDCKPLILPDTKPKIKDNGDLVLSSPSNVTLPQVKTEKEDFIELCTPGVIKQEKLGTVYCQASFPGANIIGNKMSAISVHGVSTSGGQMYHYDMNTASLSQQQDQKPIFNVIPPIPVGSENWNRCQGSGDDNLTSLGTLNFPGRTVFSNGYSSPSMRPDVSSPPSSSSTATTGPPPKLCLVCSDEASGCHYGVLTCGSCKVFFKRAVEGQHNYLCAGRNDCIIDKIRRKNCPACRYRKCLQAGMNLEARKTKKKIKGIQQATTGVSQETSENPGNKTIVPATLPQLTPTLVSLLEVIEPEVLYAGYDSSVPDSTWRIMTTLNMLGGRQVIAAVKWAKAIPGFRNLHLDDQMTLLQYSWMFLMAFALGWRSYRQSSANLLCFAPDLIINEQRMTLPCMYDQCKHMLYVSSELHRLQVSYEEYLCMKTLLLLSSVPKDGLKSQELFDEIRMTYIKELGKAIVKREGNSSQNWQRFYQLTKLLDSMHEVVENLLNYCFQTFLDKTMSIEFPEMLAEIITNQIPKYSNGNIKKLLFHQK
Bile acid receptor (Homo sapiens), sequence (Q96RI1 whole entry, looked up): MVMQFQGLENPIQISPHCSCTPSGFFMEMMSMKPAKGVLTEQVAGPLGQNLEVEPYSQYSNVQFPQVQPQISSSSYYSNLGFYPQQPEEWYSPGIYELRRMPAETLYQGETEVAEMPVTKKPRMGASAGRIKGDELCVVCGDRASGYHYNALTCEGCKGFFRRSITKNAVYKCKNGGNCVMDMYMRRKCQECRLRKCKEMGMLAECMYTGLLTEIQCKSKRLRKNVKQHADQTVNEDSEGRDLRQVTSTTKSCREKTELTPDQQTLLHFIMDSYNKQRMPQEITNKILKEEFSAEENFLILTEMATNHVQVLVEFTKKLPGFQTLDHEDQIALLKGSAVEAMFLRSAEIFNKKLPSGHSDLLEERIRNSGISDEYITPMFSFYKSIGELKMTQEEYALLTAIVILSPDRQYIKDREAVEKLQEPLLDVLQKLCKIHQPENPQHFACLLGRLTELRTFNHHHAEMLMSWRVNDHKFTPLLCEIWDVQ
Retinoic acid receptor RXR-alpha (Homo sapiens), sequence (P19793 whole entry, looked up): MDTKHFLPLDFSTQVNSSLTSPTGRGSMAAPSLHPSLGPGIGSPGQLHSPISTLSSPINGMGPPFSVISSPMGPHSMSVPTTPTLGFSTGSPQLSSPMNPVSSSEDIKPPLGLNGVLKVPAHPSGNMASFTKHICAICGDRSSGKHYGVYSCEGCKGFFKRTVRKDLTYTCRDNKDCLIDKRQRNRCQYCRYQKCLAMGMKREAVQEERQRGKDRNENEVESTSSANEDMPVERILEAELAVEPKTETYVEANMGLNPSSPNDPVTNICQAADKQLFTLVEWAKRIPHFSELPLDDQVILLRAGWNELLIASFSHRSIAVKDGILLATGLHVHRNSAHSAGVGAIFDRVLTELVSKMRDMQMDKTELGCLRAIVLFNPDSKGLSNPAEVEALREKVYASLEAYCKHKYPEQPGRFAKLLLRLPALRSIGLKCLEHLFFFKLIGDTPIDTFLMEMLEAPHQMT
Thyroid hormone receptor beta (Homo sapiens), sequence (P10828 whole entry, looked up): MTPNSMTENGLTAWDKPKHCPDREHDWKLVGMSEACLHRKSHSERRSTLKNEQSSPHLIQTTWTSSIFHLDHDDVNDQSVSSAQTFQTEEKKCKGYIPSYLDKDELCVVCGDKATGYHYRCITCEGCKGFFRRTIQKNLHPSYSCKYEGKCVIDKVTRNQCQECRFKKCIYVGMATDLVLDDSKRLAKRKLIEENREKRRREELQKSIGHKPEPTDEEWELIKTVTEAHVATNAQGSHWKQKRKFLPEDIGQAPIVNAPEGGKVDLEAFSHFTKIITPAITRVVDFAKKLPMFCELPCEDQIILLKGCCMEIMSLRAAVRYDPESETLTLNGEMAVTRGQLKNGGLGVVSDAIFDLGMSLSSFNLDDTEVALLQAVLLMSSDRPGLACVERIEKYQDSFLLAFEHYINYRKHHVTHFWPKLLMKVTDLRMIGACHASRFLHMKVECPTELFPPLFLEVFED
Tumor necrosis factor (Homo sapiens), sequence (P01375 whole entry, looked up): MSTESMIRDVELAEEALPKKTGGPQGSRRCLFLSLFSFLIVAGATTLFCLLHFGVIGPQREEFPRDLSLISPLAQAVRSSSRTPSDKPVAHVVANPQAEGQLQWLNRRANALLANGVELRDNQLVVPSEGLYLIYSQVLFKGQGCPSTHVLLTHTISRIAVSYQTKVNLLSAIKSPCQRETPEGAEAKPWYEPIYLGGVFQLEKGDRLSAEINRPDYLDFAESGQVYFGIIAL

Nc1nc(N)c2nc(CNc3ccc(C(=O)NC(CCC(=O)O)C(=O)O)cc3)cnc2n1 (stereo not drawn)
inactive: activation [1] 1.76% | Potency [2]

Oc1ccccc1O
active: Potency [3] 20 µM | Potency [4] 10 µM | Potency [5] 35.5 µM

CC(C)COC(=O)c1ccccc1C(=O)OCC(C)C
-12.2%: max response [15]
inactive: activity change, negative = cytotoxicity [6] -12.6% | activity change, negative = cytotoxicity [7] -26.2% | outcome [8] | outcome [9] | outcome [10] | outcome [11] | outcome [12] | activation [1] -1.69% | Potency [5] | outcome [13] | Potency [14] | max response [16] 12.8% | activity change % (negative = inhibition) [17] 9.26% | Potency [18] | outcome [19]

CCCc1c(OCCCOc2ccc(OCC(=O)O)cc2)ccc(C(C)=O)c1O
inactive: activation [1] 3%

N#C/C(=C\c1ccc(O)c(O)c1)C(=O)NCCCNC(=O)/C(C#N)=C/c1ccc(O)c(O)c1
active: Potency [4] 2.24 µM | Potency [20] 3.77 µM

NO
inactive: Potency [2]
active: Potency [20] 0.006 µM

Oc1ccccc1Cl
-10.5%: max response [15]
inactive: activity change, negative = cytotoxicity [6] -11.6% | activity change, negative = cytotoxicity [7] -20.7% | outcome [8] | outcome [9] | Potency [3] | outcome [10] | outcome [11] | outcome [12] | Potency [5] | outcome [13] | Potency [14] | max response [16] 10.4% | activity change % (negative = inhibition) [17] -7.68% | Potency [18] | outcome [19]

c1ccc2c(c1)-c1cccc3cccc-2c13
-3.55%: max response [15]
inactive: activity change, negative = cytotoxicity [6] -25.7% | activity change, negative = cytotoxicity [7] -24% | outcome [8] | outcome [9] | Potency [3] | outcome [10] | outcome [11] | Potency [14] | max response [16] -2.14% | activity change % (negative = inhibition) [17] 3.57% | outcome [19]

Nc1nc2[nH]c(=O)cnc2c(=O)[nH]1
active: Potency [20] 0.0095 µM

Nc1nc2ccc(Cl)cc2c2nc(-c3ccco3)nn12
inactive: Potency [2]
active: Potency [4] 11.2 µM

c1ccc(Nc2ccc3ccccc3c2)cc1
-7.73% and -2.18%: max response [15]
inactive: activity change, negative = cytotoxicity [7] -27% | outcome [9] | outcome [10] | outcome [11] | outcome [12] | activation [1] 5.18% and -0.414% | Potency [5] | outcome [13] | Potency [14] | max response [16] 4.38% and -18.9% | activity change % (negative = inhibition) [17] -6.28%
active: Potency [18] 37.6 µM

COc1cc([C@@H]2c3cc4c(cc3[C@H](O)C3COC(=O)[C@@H]32)OCO4)cc(OC)c1OC (stereo partly drawn)
active: Potency [4] 11.2 µM

O=c1oc(Cl)c(Cl)c2ccccc12
active: Potency [20] 39.8 µM

CC(=O)/C=C/c1ccccc1
active: activity change, negative = cytotoxicity [7] -123%
-5.45%: max response [15]
inactive: activity change, negative = cytotoxicity [6] -5.72% | outcome [8] | outcome [9] | Potency [3] | outcome [10] | outcome [11] | outcome [12] | Potency [5] | outcome [13] | max response [16] 11.5% | Potency [18] | outcome [19]

Brc1c(Br)c(Br)c2n[nH]nc2c1Br
inactive: Potency [20]

COC1=CC(=O)OC(CCc2ccc3c(c2)OCO3)C1 (stereo not drawn)
inactive: activity change, negative = cytotoxicity [6] -20.1% | outcome [8] | Potency [3] | outcome [10] | outcome [11] | outcome [12] | outcome [13] | Potency [14] | activity change % (negative = inhibition) [17] -2% | Potency [18] | outcome [19]

CN1[C@@H](CC(=O)c2ccccc2)CCC[C@H]1C[C@H](O)c1ccccc1
inactive: Potency [2]
active: Potency [4] 3.98 µM

CCCCCCCCCC[Si](C)(C)CCC(=O)NC(Cc1ccc(C)cc1)c1ccccc1 (stereo not drawn)
active: Potency [4] 3.16 µM

CCOC(=O)c1ccccc1N
inactive: activity change, negative = cytotoxicity [6] 3.3% | activity change, negative = cytotoxicity [7] -0.518% | outcome [8] | outcome [9] | Potency [3] | outcome [10] | outcome [11] | outcome [12] | activation [1] -0.579% | Potency [5] | outcome [13] | Potency [14] | max response [16] 10.1% | activity change % (negative = inhibition) [17] 5.04% | Potency [18] | outcome [19]
-2.66%: max response [15]

COc1ccc2c(c1)CCC1C2CC[C@@]2(C)C1CC[C@@H]2NCCCCCCN1C(=O)C=CC1=O (stereo partly drawn)
active: Potency [20] 50.1 µM

O=C(O)CNC(=O)C(CS)Cc1ccccc1 (stereo not drawn)
inactive: Potency [2]

CC(=O)C(C)=O
inactive: Potency [20] | activation [1] 0.539% | Potency [2]
